Compound activity from PubChem.
DUSP3 inh = inhibitors of human VHR1 phosphatase (DUSP3); recombinant VHR phosphatase, colorimetric substrate read-out; inhibition, % at 20 µM; P51452; 50,000 tested, 0.7% active; AID 1992; in the data active means inhibition above about 60%
Target sequence (P51452 whole entry, looked up): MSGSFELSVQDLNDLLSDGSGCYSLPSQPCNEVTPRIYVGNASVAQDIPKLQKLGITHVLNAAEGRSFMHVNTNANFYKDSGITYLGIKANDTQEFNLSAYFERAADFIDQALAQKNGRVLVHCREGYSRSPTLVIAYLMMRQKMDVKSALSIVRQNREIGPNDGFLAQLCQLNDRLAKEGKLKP
Numbers stand for hits; – = inactive. The full list was thinned out, with hits kept by preference.

SMILES	DUSP3 inh
C=CCNC(=O)C(=O)NCCCOC(C)C	–
O=C1NC(=S)N/C1=C/c1ccc(-c2cccc(Cl)c2Cl)o1	–
CCOC(=O)/C=C(\C)Nc1cc(C)nn1-c1ccccc1	109.8
Cc1ccc(C(=O)N/N=C/c2c3ccccc3cc3ccccc23)cc1[N+](=O)[O-]	–
Cc1ccc(-n2cc(C=C3C(=O)NC(=O)NC3=O)cn2)cc1C	105
Cc1cc(/C=C2/SC(=S)NC2=O)c(C)n1-c1cccc(Cl)c1	95
CCOC(=O)c1c(NC(=O)c2ccccc2)sc2c1CCN(Cc1ccccc1)C2	–
O=C(COc1ccc(Br)cc1)Nc1ccc(N2CCOCC2)c(Cl)c1	–
O=C1C(=O)N(CC2CCCO2)C(c2ccccc2Cl)/C1=C(/O)c1ccccc1 (configuration not stated)	–
O=C(O)C(Cc1ccccc1)N1C(=O)/C(=C/c2ccc(F)cc2)SC1=S (configuration not stated)	–
CCOC(=O)c1ccc(N2NC(=O)/C(=C/c3ccc(Cl)c([N+](=O)[O-])c3)C2=O)cc1	–
c1ccc(Cc2nc(-c3ccncc3)no2)cc1	–
O=C(Nc1ccc(I)cc1Cl)c1cccc(OCc2ccccc2)c1	–
O=C1CC(=O)N(c2ccccc2)C(=S)N1	–
COC(=O)C1=C(C)N=c2s/c(=C\c3ccc(-c4ccccc4C(=O)O)o3)c(=O)n2C1c1ccccc1 (configuration not stated)	–
CCc1c(C)sc(NC(=O)c2cccnc2)c1C(N)=O	–
O=C(O/N=C(/c1ccncc1)c1ccc([N+](=O)[O-])cc1)c1ccccc1F	–
CCOC(=O)c1c(NC(=S)Nc2ccc(C)cc2)sc2c1CCN(Cc1ccccc1)C2	68.5
O=C1C(Cl)=C(Nc2ccc(Cl)cc2)C(=O)c2ccccc21	–
CC(=O)Nc1cc(-c2ccc(Cl)cc2)nn1-c1ccccc1	–
O=C1/C(=C/c2ccc(Cl)cc2)SC(=S)N1CCc1ccccc1	–
Cc1ccc(-c2nc3ccccc3c(=O)n2-c2cccnc2)cc1	–
O=C(O)c1ccc(/C=C2\SC(=S)N(C(Cc3ccccc3)C(=O)O)C2=O)cc1 (configuration not stated)	–
CC(=O)Nc1nonc1-c1nc2ccccc2n1Cc1ccc(C(C)(C)C)cc1	–
O=C1c2ccccc2CCC1C1(O)C(=O)Nc2ccccc21 (configuration not stated)	–
SMILES	DUSP3 inh
Cc1cc(C=O)c(C)n1-c1ccc(Sc2ccc([N+](=O)[O-])cc2)cc1	–
CC(C)CCNC(=O)c1ccc(Cl)c([N+](=O)[O-])c1	–
CCOC(=O)C1=NNC(C(=O)c2ccc(OC)cc2)C1c1ccccc1Cl (configuration not stated)	105
Cc1cc(OCC(=O)Nc2cc(-c3nc4ccccc4o3)ccc2C)ccc1Cl	–
Ic1ccc(N/N=C/c2ccc(N3CCOCC3)cc2)cc1	–
COc1ccc(/C=C/C(=O)Nc2nc(C)c(C)s2)cc1OC	–
Cc1ccc(N2C(=O)/C(=C\c3ccc(-c4ccc(Cl)c(C(=O)O)c4)o3)C(=O)NC2=S)cc1	–
COc1ccc(C2=C/C(=C3\OC(=O)c4ccccc43)C(=O)O2)cc1	–
Nc1c(C(=O)NCc2cccnc2)sc(=S)n1-c1ccccc1	91
O=C1c2ccccc2CCC1C1(O)C(=O)Nc2ccc(Br)cc21 (configuration not stated)	117
CC(=O)NC1=NC(=O)/C(=C\c2ccc(N(C)C)c(Br)c2)S1	–
Cc1ccc(-n2c(C)cc(/C=N/NC(=O)c3ccncc3)c2C)cc1C	–
COc1ccc(C(=O)NC(=S)Nc2cccc([N+](=O)[O-])c2)cc1	–
Cc1nnc(N/N=C/c2cccc([N+](=O)[O-])c2)[nH]c1=O	–
Cc1cc(Br)c(-c2ccc(/C=C3/NC(=S)NC3=O)o2)cc1C	91
O=c1c2c3c(sc2ncn1/N=C/c1c[nH]c2ccccc12)CCCC3	–
Cc1ccc(S(=O)(=O)Nc2cc(Sc3ncn[nH]3)c(O)c3ccccc23)cc1	100.2
Cc1cc(=O)oc2cc(OCc3ccc(F)cc3)c(Cl)cc12	–
Cn1c2ccccc2c2nnc(SCC(=O)N(c3ccccc3)c3ccccc3)nc21	–
O=C(Nc1ccccc1F)C1(c2ccccc2)CC1(Cl)Cl (configuration not stated)	–
O=C(O)C(Cc1ccccc1)N1C(=O)/C(=C/C=C/c2ccccc2)SC1=S (configuration not stated)	91.9
CCOC(=O)c1[nH]nc2c1C(=O)N(c1ccc(Br)cc1)C2=O	98
O=C(CF)NC(=C(Cl)Cl)P(=O)(c1ccccc1)c1ccccc1	–
CCN(CC)C(=O)c1sc(NC(=O)c2cc(OC)cc(OC)c2)c(C(=O)OC)c1C	95.0
O=C(Nc1ccc(Cl)cc1)c1ccc(-c2cccc(Cl)c2)o1	–
SMILES	DUSP3 inh
COC(C)(C)C(=O)CC(=O)C(C)(C)C	–
O=C1/C(=C/c2ccc(Cl)cc2)SC(=S)N1CCS(=O)(=O)O	80
COc1cc2ccccc2cc1C(=O)Nc1cccc(-c2cc3ccccc3oc2=O)c1	–
O=C1CC(c2ccc(F)c(F)c2)c2cc(Br)c3ccccc3c2N1 (configuration not stated)	–
Cc1cc(=O)oc2cc(OC/C(=N\O)c3ccc(Cl)cc3)c(Cl)cc12	106.5
O=C(NCc1cccnc1)c1cc(-c2ccccc2)nc2ccccc12	–
c1ccc(CC2=NNC(c3ccccc3)S2)cc1 (configuration not stated)	–
CCN1C(=O)/C(=C\c2ccc(-c3ccc(F)cc3)o2)SC1=S	–
COc1ccc(C2CC(=O)Nc3c2cc(Br)c2ccccc32)cc1OC (configuration not stated)	67
O=[N+]([O-])c1cccc(-c2cn(-c3ccccc3)c3[n+]2CCCS3)c1	–
O=Cc1ccc(OCc2ccc([N+](=O)[O-])cc2)cc1	–
CCN(CC)CCCCCCOc1c(C)cccc1C	–
CCOc1ccc(N/C=C2\CCCCC2=O)c([N+](=O)[O-])c1	–
CCC(=O)NC(Cc1ccc(OC)c([N+](=O)[O-])c1)C(=O)O (configuration not stated)	–
Cc1ccc(-n2c(C)cc(C=C3C(=O)NC(=S)NC3=O)c2C)cc1C	–
O=C(N/C(=C\c1ccc(-c2ccc(Cl)cc2)o1)C(=O)N1CCOCC1)c1ccccc1	–
CN1C(=O)NC(=O)/C(=C\c2cc(Cl)c(O)c(Cl)c2)C1=O	–
CC(C)C(=O)O/N=C(\N)c1ccncc1	–
O=C1NN(c2ccc(Cl)c(Cl)c2)C(=O)/C1=C/c1ccc(Cl)c([N+](=O)[O-])c1	83
CCN(CC)c1ccc(NC(=O)c2ccc(-c3cccc(Cl)c3)o2)cc1	–
O=C1NC(=S)N(c2ccc(Cl)cc2)C(=O)/C1=C\c1ccc(-c2cccc(C(=O)O)c2)o1	–
CCOC(=O)c1[nH]cnc1C(=O)Nc1ccc(Br)cc1	–
Cc1ccc(C(=O)Oc2cccc3ccc(C)nc23)cc1	–
COc1ccccc1NCC(=O)N/N=C\c1c(F)cccc1Cl	–
O=C(Nc1cc(Br)cc2cccnc12)c1ccc(Cl)cc1	–
C=CCN1C(=O)/C(=C\c2ccc(-c3ccc(Br)cc3)o2)C(=O)NC1=S	–
Cc1no[n+]([O-])c1COc1ccc(/C=C2\SC(=S)NC2=O)cc1	–
CC(=O)CC(=O)Nc1ccc(C)c(Cl)c1	–
Cc1cc(C)cc(CSCC(=O)Nc2cc(Cl)ccc2Cl)c1	–
CC(C)=C1C(=O)NN(c2cccc(Br)c2)C1=O	81.2
